In PubChem BioAssay (EPA / NIEHS):
Inconclusive results are not listed. Calls of active or inactive are those of the source. How the source made its calls, unless noted: active means hit-call score of the fitted dose curve at least 0.9, where 1 is the maximum; inconclusive means response in the unintended direction; inactive means score below 0.9.

Columns and labels:
[1] = target: Retinoic acid receptor alpha (Homo sapiens) (UniProt P10276); assay: ATG_DR5_RAR_CIS: Attagene CIS-FACTORIAL HepG2 Assay for human Retinoic Acid Receptor Alpha (RARE), DR5 submotif (AID 2282934; active means hit-call score of the fitted dose curve at least 0.9, where 1 is the maximum; inactive means score below 0.9); conditions: HepG2 Attagene cis-factorial RARE DR5 reporter, mRNA; actives raise or lower the signal
Method in brief: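 Transfected HepG2 reporter cells are exposed to chemicals for 24 h. Then RNA is extracted and the DR5 element reporter transcript is measured by RT-PCR and capillary electrophoresis, with bidirectional curve fitting relative to DMSO.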

[2] = ATG_PBREM_CIS: Attagene CIS-FACTORIAL HepG2 Assay for human Phenobarbital-responsive Enhancer Module (PBREM) (AID 2282955; active means hit-call score of the fitted dose curve at least 0.9, where 1 is the maximum; inactive means score below 0.9); conditions: HepG2 PBREM cis-reporter, Attagene multiplexed transcription; actives raise or lower the signal
Method in brief: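 Reporter mRNA read by RT-PCR, 6-FAM primer extension, HpaI digestion and capillary electrophoresis. Transfected HepG2 cells, 24 h compound exposure. Gain or loss of signal fitted bidirectionally relative to DMSO baseline.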

[3] = target: Estrogen-related receptor gamma (Homo sapiens) (UniProt P62508); assay: ATG_ERRg_TRANS: Attagene TRANS-FACTORIAL HepG2 Assay for human Estrogen-Related Receptor gamma (ERRg) (AID 2282977); conditions: HepG2 Attagene TRANS reporter, ERRg transactivation;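 further: hits increase reporter signal over DMSO so potencies reflect activators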
Method in brief: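 Exogenous NR-Gal4 chimera activity measured as reporter transcript induction after 24 h in transiently transfected HepG2 cells. RNA reverse-transcribed, PCR-amplified, 6-FAM-labelled and resolved by capillary electrophoresis; increase over DMSO baseline.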

[4] = target: Glucocorticoid receptor (Homo sapiens) (UniProt P04150); assay: ATG_GR_TRANS: Attagene TRANS-FACTORIAL HepG2 Assay for human Glucocorticoid Receptor (GR) (AID 2282978); conditions: HepG2 Attagene TRANS GR reporter, mRNA transcription;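 further: activators score as hits since higher reporter transcript over DMSO is fitted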
Method in brief: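 Transient MRTU transfection of HepG2 (GAL4-UAS reporters, exogenous NR-GAL4 chimeras), 24 h dosing. Readout: reporter transcript via RT-PCR + capillary electrophoresis fluorescence. Positive direction vs DMSO baseline.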

[5] = target: Oxysterols receptor LXR-alpha (Homo sapiens) (UniProt Q13133); assay: ATG_LXRa_TRANS: Attagene TRANS-FACTORIAL HepG2 Assay for human Liver X Receptor alpha (LXRa) (AID 2282980); conditions: HepG2 Attagene TRANS reporter, LXRa transactivation
Method in brief: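 HepG2 cells transiently transfected with GAL4-UAS reporter units for chimeric NR-Gal4 proteins, exposed to chemicals for 24 h. Reporter mRNA quantified by RT-PCR and capillary electrophoresis; gain of signal fitted relative to DMSO.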

[6] = target: Oxysterols receptor LXR-beta (Homo sapiens) (UniProt P55055); assay: ATG_LXRb_TRANS: Attagene TRANS-FACTORIAL HepG2 Assay for human Liver X Receptor beta (LXRb) (AID 2282981); conditions: HepG2 Attagene TRANS GAL4-LXRb reporter, mRNA
Method in brief: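 Measures induction of a Gal4-driven reporter transcript in HepG2 cells expressing an exogenous LXRb-Gal4 fusion. Cells are exposed to compound for 24 h before RNA isolation and RT-PCR with capillary electrophoresis detection.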

[7] = target: human Peroxisome Proliferator-activated Receptor alpha (PPARa), PPARA (gene 5465) (UniProt Q07869); assay: ATG_PPARa_TRANS: Attagene TRANS-FACTORIAL HepG2 Assay for human Peroxisome Proliferator-activated Receptor alpha (PPARa) (AID 2283001);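 on AC50: potency for gain of reporter signal over DMSO so agonist or activator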
Method in brief: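 Cells (HepG2) are transfected with multiple reporter transcription units, exposed to chemical for 24 h, then total RNA is reverse-transcribed and amplified. Labelled products are quantified by capillary electrophoresis; induction is referenced to DMSO.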

[8] = target: human Peroxisome Proliferator-activated Receptor delta (PPARd), PPARD (gene 5467) (UniProt Q03181); assay: ATG_PPARd_TRANS: Attagene TRANS-FACTORIAL HepG2 Assay for human Peroxisome Proliferator-activated Receptor delta (PPARd) (AID 2283002)
Method in brief: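 Measured quantity: GAL4-UAS reporter transcript induction in HepG2 after 24 h chemical dosing, with NR-Gal4 chimeras supplied by transient transfection. Detection by RT-PCR and capillary electrophoresis; upward fit against DMSO.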

[9] = target: human Vitamin D Receptor (VDR), VDR (gene 7421) (UniProt P11473); assay: ATG_VDR_TRANS: Attagene TRANS-FACTORIAL HepG2 Assay for human Vitamin D Receptor (VDR) (AID 2283022)
Method in brief: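 HepG2 cells were transiently transfected with GAL4-UAS reporter units and a chimeric VDR-Gal4 construct, then dosed for 24 hours. Reporter mRNA was quantified by RT-PCR, fluorescent labeling, HpaI digestion and capillary electrophoresis; gain of signal analysed vs DMSO.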

[10] = ATG_GRE_CIS: Attagene CIS-FACTORIAL HepG2 Assay for human Glucocorticoid Response Elements (GRE) (AID 2282947; active means hit-call score of the fitted dose curve at least 0.9, where 1 is the maximum; inactive means score below 0.9); conditions: HepG2 GRE cis-reporter, Attagene multiplex mRNA; actives raise or lower the signal
Method in brief: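 Cells (HepG2) bearing transfected cis-promoter reporter transcription units were treated with chemical for 24 hours. Reporter mRNA was measured via RT-PCR with capillary electrophoresis, and activity was fitted in both directions relative to DMSO.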

[11] = ATG_VDRE_CIS: Attagene CIS-FACTORIAL HepG2 Assay for human Vitamin D Receptor Element (VDRE) (AID 2282968; active means hit-call score of the fitted dose curve at least 0.9, where 1 is the maximum; inactive means score below 0.9); conditions: HepG2 VDRE cis-reporter transcription, actives raise or lower the signal
Method in brief: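 Steps: transfect HepG2 with multiple reporter transcription units; dose chemicals 24 h; isolate RNA; RT-PCR; label with 6-FAM primer extension; HpaI digest; capillary electrophoresis. Curves fitted both directions against DMSO.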

[12] = ATG_M_19_TRANS: Attagene TRANS-FACTORIAL HepG2 Assay for M19 Transcription Factor (Internal Marker) (AID 2282974); conditions: HepG2 Attagene TRANS-FACTORIAL M19 internal marker reporter
Method in brief: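 24 h chemical exposure of transiently transfected HepG2 (MRTU library). RNA → oligo(dT) RT → PCR → 6-FAM labelling → HpaI cut → CE fluorescence. Positive-direction fit vs DMSO baseline; background internal-marker readout.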

[13] = TOX21_p53_BLA_p3_viability: Viability Assessment in the Tox21 HCT-116 p53 Agonism Beta-lactamase Assay, Phase 3 (AID 2283593);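 further: cells exposed to compound for 16 h before reading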
Method in brief: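 HCT-116 cells (4000/well) rested 5 h at 37C, then got DMSO compounds by pin tool (217-fold dilution) for 16 h at 37C, 5% CO2. After the bla read, CellTiter-Glo was added and luminescence read at 30 min, room temperature.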

[14] = target: Nuclear receptor subfamily 1 group I member 3 (Homo sapiens) (UniProt Q14994); assay: ATG_CAR_TRANS: Attagene TRANS-FACTORIAL HepG2 Assay for human Constitutive Androstane Receptor (CAR) (AID 2282969); conditions: HepG2 Attagene TRANS-FACTORIAL CAR reporter;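 further: activators raise reporter mRNA above DMSO so AC50 marks induction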
Method in brief: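 Steps: transient transfection of HepG2 with multiple GAL4-UAS reporter units; 24 h compound incubation; RNA isolation, RT-PCR, 6-FAM primer extension, HpaI digest; capillary electrophoresis. Gain-of-signal relative to DMSO negative control.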

[15] = CCTE_Harrill_HTTr_Viability_MCF7: CCTE's 6-hour Cell Viability Assessment for the High-Throughput Transcriptomics (HTTr) Platform, in MCF-7 cells cultured in DMEM + 10% fetal bovine serum, Harrill Lab (AID 2284010; active means hit-call score of the fitted dose curve at least 0.9, where 1 is the maximum; inactive means score below 0.9)
Method in brief: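 Propidium iodide exclusion, imaged by high-content analysis, gauged viability after a six-hour exposure across eight concentrations. Cells were MCF-7 grown in DMEM with 10% fetal bovine serum; fits run in both directions against DMSO.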

[16] = CCTE_Harrill_HTTr_Apoptosis_MCF7: CCTE's 6-hour Apoptosis Assessment for the High-Throughput Transcriptomics (HTTr) Platform, in MCF-7 cells cultured in DMEM + 10% fetal bovine serum, Harrill Lab (AID 2284011; active means hit-call score of the fitted dose curve at least 0.9, where 1 is the maximum; inactive means score below 0.9)
Method in brief: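 MCF-7 cells in DMEM + 10% FBS exposed 6 h to chemicals over an eight-point dilution series. Caspase-3/7 activation imaged by high-content CellEvent Green staining; fitted bidirectionally versus DMSO.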

[17] = ATG_M_06_TRANS: Attagene TRANS-FACTORIAL HepG2 Assay for M06 Transcription Factor (Internal Marker) (AID 2282983); conditions: HepG2 Attagene TRANS M06 internal marker reporter
Method in brief: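 mRNA levels of a reporter transcript, quantified as FAM fluorescence on capillary electrophoresis, served as readout. HepG2 cells expressing exogenous GAL4-chimera reporter constructs were exposed for 24 h. Gain of signal over DMSO was evaluated.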

[18] = target: human RAR-related Orphan Receptor beta (RORb), RORB (gene 6096) (UniProt Q92753); assay: ATG_RORb_TRANS: Attagene TRANS-FACTORIAL HepG2 Assay for human RAR-related Orphan Receptor beta (RORb) (AID 2283010)
Method in brief: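 Read-out is reporter mRNA induction, quantified by RT-PCR with fluorescent capillary electrophoresis, 24 h post-dose in transiently transfected HepG2 expressing exogenous NR-Gal4 chimera. Activity fitted upward versus DMSO.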

[19] = ACEA_ER_AUC_viability: ACEA Biosciences xCELLigence Real-Time Cell Analysis on Estrogen Receptor Agonism for Viability (AID 2283782);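 further: hit means loss of impedance signal meaning reduced cell growth or viability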
Method in brief: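 Continuous-exposure impedance cell analysis uses T-47D cells in charcoal-stripped serum, eight 1:4 dilutions topping at 100 uM final, biological duplicate. Area under the growth curve at 80 h is fitted against DMSO baseline.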

[20] = ATG_PPRE_CIS: Attagene CIS-FACTORIAL HepG2 Assay for human Peroxisome Proliferator-activated Response Element (PPRE) (AID 2282958; active means hit-call score of the fitted dose curve at least 0.9, where 1 is the maximum; inactive means score below 0.9); conditions: HepG2 PPRE cis-element reporter, Attagene transcription factor profiling; actives raise or lower the signal
Method in brief: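 Read-out: fluorescent reporter mRNA fragments resolved by capillary electrophoresis after RT-PCR. HepG2 cells carried transiently transfected PPRE-driven cis reporter constructs and were dosed for 24 h; gain or loss of signal fitted relative to DMSO.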

Measured: AC50

human Peroxisome Proliferator-activated Receptor delta (PPARd), PPARD (gene 5467), sequence (Q03181 whole entry, looked up, the tested form may be a part): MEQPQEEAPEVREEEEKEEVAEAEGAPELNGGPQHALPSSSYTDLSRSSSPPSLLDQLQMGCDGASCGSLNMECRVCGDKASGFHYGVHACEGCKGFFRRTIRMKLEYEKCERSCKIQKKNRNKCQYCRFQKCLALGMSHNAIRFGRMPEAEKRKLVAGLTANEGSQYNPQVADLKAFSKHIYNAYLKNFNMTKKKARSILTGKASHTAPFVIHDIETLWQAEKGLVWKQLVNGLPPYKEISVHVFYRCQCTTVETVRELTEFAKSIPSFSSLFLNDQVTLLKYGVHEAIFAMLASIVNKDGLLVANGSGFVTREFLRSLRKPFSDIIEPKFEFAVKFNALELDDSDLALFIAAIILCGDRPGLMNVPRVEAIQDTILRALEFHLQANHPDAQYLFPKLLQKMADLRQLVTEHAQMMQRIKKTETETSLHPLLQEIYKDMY
Nuclear receptor subfamily 1 group I member 3 (Homo sapiens), sequence (Q14994 whole entry, looked up, the tested form may be a part): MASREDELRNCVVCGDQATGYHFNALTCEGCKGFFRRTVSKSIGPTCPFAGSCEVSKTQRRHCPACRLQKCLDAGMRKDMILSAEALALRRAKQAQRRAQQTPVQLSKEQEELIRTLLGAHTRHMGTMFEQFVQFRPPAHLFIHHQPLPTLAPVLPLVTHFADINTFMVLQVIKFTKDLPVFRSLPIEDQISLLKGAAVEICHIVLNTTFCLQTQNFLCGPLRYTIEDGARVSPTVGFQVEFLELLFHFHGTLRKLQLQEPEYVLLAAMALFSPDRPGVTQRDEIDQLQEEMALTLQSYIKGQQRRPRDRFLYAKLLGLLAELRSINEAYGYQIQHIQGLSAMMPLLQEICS
human Peroxisome Proliferator-activated Receptor alpha (PPARa), PPARA (gene 5465), sequence (Q07869 whole entry, looked up): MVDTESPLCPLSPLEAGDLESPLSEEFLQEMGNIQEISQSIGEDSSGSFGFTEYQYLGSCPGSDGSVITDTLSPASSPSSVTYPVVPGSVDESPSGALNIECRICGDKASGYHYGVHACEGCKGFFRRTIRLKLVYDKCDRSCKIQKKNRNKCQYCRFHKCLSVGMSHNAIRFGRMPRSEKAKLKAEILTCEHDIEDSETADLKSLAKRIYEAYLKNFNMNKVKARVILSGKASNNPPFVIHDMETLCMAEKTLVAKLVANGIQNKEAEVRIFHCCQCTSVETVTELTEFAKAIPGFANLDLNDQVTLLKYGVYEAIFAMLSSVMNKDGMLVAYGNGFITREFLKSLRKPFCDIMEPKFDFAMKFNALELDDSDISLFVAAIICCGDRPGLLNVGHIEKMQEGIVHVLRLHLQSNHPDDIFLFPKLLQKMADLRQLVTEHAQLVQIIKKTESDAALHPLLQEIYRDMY
Oxysterols receptor LXR-beta (Homo sapiens), sequence (P55055 whole entry, looked up, the tested form may be a part): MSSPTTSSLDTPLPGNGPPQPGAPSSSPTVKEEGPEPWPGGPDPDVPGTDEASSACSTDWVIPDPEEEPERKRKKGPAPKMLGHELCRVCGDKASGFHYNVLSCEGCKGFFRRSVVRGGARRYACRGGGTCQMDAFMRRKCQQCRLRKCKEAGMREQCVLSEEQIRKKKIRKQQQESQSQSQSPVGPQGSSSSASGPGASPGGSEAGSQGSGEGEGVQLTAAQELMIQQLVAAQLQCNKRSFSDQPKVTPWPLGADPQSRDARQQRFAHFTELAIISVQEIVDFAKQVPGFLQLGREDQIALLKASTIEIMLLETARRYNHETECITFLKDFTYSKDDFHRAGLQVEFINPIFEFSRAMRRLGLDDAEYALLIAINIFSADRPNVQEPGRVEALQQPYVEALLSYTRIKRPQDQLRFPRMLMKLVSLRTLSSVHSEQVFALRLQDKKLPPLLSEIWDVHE
human RAR-related Orphan Receptor beta (RORb), RORB (gene 6096), sequence (Q92753 whole entry, looked up, the tested form may be a part): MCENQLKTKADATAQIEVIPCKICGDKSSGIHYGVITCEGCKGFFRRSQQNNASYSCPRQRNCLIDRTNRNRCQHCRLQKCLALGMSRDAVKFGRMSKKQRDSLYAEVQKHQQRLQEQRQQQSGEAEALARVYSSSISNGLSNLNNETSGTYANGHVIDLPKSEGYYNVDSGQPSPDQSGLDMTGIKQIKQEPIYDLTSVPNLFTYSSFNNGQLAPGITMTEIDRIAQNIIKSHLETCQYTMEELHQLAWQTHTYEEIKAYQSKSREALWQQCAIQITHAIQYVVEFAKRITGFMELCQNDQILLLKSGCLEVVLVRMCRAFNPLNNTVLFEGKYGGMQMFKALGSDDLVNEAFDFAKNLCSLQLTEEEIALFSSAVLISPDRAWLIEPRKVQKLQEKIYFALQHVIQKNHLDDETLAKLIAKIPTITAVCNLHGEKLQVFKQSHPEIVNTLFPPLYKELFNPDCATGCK
Glucocorticoid receptor (Homo sapiens), sequence (P04150 whole entry, looked up, the tested form may be a part): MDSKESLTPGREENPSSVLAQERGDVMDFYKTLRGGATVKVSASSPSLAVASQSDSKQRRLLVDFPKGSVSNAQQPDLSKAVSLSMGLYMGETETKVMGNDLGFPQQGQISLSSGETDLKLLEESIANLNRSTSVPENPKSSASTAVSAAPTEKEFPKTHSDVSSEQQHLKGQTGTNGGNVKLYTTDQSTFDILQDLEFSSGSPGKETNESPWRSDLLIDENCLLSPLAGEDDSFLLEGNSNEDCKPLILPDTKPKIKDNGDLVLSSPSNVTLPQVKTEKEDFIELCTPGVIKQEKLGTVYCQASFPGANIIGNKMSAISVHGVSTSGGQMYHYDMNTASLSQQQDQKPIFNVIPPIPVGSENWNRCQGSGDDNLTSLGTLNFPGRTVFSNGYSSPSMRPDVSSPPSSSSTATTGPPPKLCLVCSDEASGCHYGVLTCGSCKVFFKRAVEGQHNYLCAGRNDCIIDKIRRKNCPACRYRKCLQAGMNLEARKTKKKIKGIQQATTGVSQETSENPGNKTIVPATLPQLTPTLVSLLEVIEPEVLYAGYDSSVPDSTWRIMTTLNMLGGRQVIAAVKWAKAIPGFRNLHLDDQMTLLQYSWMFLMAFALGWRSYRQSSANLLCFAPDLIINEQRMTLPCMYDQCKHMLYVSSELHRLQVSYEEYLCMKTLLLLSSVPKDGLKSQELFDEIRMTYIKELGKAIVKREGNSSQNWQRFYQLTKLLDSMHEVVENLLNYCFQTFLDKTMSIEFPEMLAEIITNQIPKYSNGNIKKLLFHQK
Estrogen-related receptor gamma (Homo sapiens), sequence (P62508 whole entry, looked up, the tested form may be a part): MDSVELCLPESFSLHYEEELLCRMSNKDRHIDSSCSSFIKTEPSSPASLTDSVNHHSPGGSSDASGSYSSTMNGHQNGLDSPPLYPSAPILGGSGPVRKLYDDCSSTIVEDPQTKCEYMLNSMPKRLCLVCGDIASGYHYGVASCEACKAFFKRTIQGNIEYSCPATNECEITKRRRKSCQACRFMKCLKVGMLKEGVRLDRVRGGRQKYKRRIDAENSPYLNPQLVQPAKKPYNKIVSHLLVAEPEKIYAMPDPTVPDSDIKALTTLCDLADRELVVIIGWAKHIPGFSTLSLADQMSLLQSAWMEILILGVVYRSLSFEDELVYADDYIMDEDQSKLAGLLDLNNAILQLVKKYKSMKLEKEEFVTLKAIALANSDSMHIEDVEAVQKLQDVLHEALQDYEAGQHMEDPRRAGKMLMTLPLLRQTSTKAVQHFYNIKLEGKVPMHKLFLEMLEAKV
Retinoic acid receptor alpha (Homo sapiens), sequence (P10276 whole entry, looked up): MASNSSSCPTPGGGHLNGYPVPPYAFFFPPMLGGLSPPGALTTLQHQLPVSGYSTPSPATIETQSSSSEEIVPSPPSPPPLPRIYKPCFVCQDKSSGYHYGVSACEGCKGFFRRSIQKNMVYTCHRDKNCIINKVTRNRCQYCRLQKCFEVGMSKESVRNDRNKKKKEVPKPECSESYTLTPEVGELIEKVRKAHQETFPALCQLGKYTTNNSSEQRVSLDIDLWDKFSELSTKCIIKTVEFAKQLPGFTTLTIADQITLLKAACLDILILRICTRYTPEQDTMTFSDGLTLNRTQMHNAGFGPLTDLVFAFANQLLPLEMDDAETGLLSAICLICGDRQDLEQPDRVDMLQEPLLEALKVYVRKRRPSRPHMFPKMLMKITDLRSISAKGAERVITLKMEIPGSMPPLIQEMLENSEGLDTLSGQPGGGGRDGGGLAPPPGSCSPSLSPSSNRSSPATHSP
human Vitamin D Receptor (VDR), VDR (gene 7421), sequence (P11473 whole entry, looked up, the tested form may be a part): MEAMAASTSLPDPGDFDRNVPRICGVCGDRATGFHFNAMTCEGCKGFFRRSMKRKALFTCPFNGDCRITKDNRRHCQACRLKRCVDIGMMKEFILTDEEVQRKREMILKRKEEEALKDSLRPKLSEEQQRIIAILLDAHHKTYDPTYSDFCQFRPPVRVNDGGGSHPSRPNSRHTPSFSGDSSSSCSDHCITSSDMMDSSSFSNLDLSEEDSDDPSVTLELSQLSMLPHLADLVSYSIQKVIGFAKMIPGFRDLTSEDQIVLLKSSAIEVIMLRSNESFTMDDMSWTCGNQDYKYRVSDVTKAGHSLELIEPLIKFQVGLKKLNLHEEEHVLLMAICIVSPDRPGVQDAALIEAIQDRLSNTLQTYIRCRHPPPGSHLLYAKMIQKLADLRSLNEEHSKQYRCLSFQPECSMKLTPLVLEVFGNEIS
Oxysterols receptor LXR-alpha (Homo sapiens), sequence (Q13133 whole entry, looked up, the tested form may be a part): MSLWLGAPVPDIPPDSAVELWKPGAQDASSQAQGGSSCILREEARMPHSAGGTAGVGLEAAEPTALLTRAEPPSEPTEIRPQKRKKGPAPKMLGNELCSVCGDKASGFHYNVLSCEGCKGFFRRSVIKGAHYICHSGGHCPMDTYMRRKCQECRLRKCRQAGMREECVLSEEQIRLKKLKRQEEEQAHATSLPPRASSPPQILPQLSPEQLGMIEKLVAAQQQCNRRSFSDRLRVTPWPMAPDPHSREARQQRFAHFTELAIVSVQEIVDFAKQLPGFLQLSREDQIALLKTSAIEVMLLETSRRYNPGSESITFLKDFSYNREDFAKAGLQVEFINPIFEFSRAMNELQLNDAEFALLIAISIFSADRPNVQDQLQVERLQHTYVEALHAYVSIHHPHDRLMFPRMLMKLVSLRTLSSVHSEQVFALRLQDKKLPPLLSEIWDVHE

O=C(O)c1nc(Cl)c(Cl)c(Cl)c1Cl
inactive: [1] | [2] | [3] | [4] | [5] | [6] | [7] | [8] | [9]

CCO[Si](OCC)(OCC)c1ccccc1
inactive: [10] | [11] | [12] | [4] | [7] | [9] | [13]

NCc1ccccc1
inactive: [14] | [12] | [3] | [4] | [6] | [7] | [13] | [15] | [16]

CC(C)CC(=O)CC(C)C
inactive: [11] | [3] | [17] | [18] | [9] | [13] | [15] | [16]

CCCC(=O)OC
inactive: [1] | [11] | [6] | [7] | [9] | [13]

CCCCCCC(O)CCCCCCCCCCC(=O)OC (centres undefined)
inactive: [1] | [10] | [2] | [11] | [14] | [4] | [5] | [9] | [13] | [19]
active: [7] 7.36 µM | [8] 22.8 µM

Clc1ccc(Sc2cc(Cl)c(Cl)cc2Cl)cc1
inactive: [1] | [10] | [2] | [11] | [14] | [4] | [5] | [6] | [18] | [9] | [13]

Clc1ccccn1
inactive: [1] | [11] | [12] | [17] | [13] | [15] | [16]

OCCc1ccccn1
inactive: [20] | [11] | [14] | [12] | [4] | [5] | [6] | [8] | [18] | [9]

Cc1cc2nc3c(=O)[nH]c(=O)nc-3n(C[C@H](O)[C@H](O)[C@H](O)CO)c2cc1C
active: [19] 47 µM
not listed: [3] | [4] | [8] | [9] | [10] | [11] | [14] | [20]
inactive: all other assays above

CC(=O)OC(C)(C)Cc1ccccc1
not listed: [2] | [3] | [4] | [10] | [14] | [15] | [16] | [20]
inactive: all other assays above

CCC(C)NC(N)=O (centres undefined)
inactive: [20] | [11] | [14] | [5] | [17] | [18]
active: [19] 50 µM

CNC(=C[N+](=O)[O-])NCCSCc1csc(CN(C)C)n1
inactive: [2] | [20] | [14] | [12] | [5] | [6] | [13] | [15] | [16]
